FBW7 activator: FBW7 E3 ligase activators, primary screen, biochemical, AlphaScreen, human; F-box/WD repeat-containing protein 7 (Homo sapiens), Q969H0; AID 1259310, 2017; AlphaScreen FBW7–phospho-cyclin E peptide binding, activator screen; normalized activity (activation), % at 26.1 µM; actives 0.13% (n = 650,000); in the data active means normalized activity above about 1.9%;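 further: purified mutant Fbw7 with reduced substrate affinity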
TEAD-YAP inh: TEAD-YAP interaction inhibition, primary screen, TEAD-YAP interaction inhibitor project, luminescence, HEK-TIYL cells; inhibition, % at 9.12 µM; actives 1.4% (n = 640,000); TEAD-Gal4/YAP UAS-luciferase luminescence; in the data active means inhibition above about 32%;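 further: 0% = median of test compound wells and 100% = reference inhibitor wells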
MITF primary: MITF inhibitors, primary screen, biochemical, AlphaScreen, human. inhibition, % at 2.6 µM. Microphthalmia-associated transcription factor (Homo sapiens), O75030. actives 0.91% (n = 650,000). AlphaScreen MITF homodimerization, bead proximity signal; in the data active means inhibition above about 50%;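 further: 0% = vehicle wells with protein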
Target sequence (O75030 whole entry, looked up): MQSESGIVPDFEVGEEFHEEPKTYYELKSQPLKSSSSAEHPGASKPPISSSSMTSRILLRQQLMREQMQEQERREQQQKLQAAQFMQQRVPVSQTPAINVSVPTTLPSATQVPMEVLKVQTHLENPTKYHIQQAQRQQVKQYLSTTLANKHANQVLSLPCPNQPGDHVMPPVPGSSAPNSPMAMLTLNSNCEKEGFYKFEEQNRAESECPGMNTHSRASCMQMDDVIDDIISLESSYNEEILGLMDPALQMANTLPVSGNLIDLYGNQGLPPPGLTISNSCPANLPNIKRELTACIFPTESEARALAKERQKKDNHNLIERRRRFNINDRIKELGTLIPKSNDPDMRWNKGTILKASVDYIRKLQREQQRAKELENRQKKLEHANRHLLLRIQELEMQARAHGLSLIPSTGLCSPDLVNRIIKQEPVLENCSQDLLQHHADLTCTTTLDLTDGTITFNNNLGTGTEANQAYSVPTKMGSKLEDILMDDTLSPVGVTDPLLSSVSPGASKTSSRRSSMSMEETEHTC
GPR151 ag: activators of human GPR151, primary screen, cell-based, PathHunter beta-arrestin, luminescence; actives 1% (n = 650,000); activation, % at 11.2 µM; PathHunter beta-arrestin GPR151 cells; AID 1508602, 2020; in the data active means activation above about 4.9%;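 further: 0% = median of compound wells and 100% = cells with positive control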
MITF confirm: MITF inhibitors, retest of hits, confirmation, biochemical, AlphaScreen, triplicate | inhibition, % at 2.6 µM | shares compounds with MITF primary | actives 16% (n = 4,700) | AlphaScreen MITF homodimerization, biotin/His-MITF beads;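 active means inhibition above a cutoff derived from the DMSO control wells, cut at about 28% in these data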;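 further: 0% = MITF dimer wells with DMSO only; inhibitors lower the bead chemiluminescence by keeping MITF from dimerizing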
AS interf ctr: AlphaScreen optical interference compounds, counter-screen for MITF inhibitor project, biochemical, triplicate; LysRS AlphaScreen counterscreen, signal interference; actives 7.6% (n = 4,700); inhibition, % at 2.6 µM; shares compounds with MITF primary; AID 1259376, 2018;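 active means inhibition above a cutoff derived from the DMSO control wells, cut at about 30% in these data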
* marks the source's active call; other numbers are inactive results; / = not tested or not shown. Most compounds without a hit are left out; they make up all but 3.5% or so of the library.

SMILES	FBW7 activator	TEAD-YAP inh	MITF primary	GPR151 ag	MITF confirm	AS interf ctr
COc1ccc(CN2CCN(C(=O)CC(C)C)CC2)cc1Br	0	-4	54*	-2	4	15
COc1ccc(C(=O)NCC(=O)NCC(=O)OCc2ccccc2)cc1	0	5	54*	1	8	6
Cc1ccc(C(C)C)cc1OCCn1cncn1	0	-8	66*	1	10	17
CCOC(=O)C1=CN(c2ccc(OCC)cc2)C=C(C(=O)OCC)C1c1ccc(OC)c(Br)c1	0	-8	-4	1	/	/
COc1cccc(-n2c(SCC(=O)N3CCc4ccccc43)nnc2-c2cccnc2)c1	0	2	0	0	/	/
CCOc1ccc(OCCCN2CCN(C)CC2)cc1	0	-9	79*	2	-1	17
O=C(O)c1ccc(SCc2cccc(Br)c2)c([N+](=O)[O-])c1	0	6	16	0	/	/
CCN1C(=O)CC(Sc2ccccc2N)C1=O (configuration not stated)	0	15	-3	3	/	/
Cc1n[nH]c(C)c1CNC(=O)c1ccc(CN(C)CCc2ccccc2)[nH]c1=O	1	8	8	-1	/	/
COc1ccc(C(=O)N/N=C/c2cc(OC)ccc2O)cc1	0	-2	26	1	/	/
S=C1N=C(Nc2ccccc2)C2(CCCCC2)N1c1cccc(Cl)c1	0	7	0	1	/	/
CCN(CC)C(=O)C1CCCN(Cc2sccc2C)C1 (configuration not stated)	0	1	51*	1	17	13
Cn1c(-c2ccc(F)cc2)cnc1NCc1cccc(F)c1	1	-9	53*	-1	-4	-5
O=C(CN1CCN(C(=O)NCc2cccs2)CC1)c1ccco1	0	5	58*	-1	9	28
O=C(Nc1nc(-c2ccc(Br)cc2)cs1)c1ncn[nH]1	-1	-13	63*	1	44*	78*
Cc1cccc(C)c1NC(=O)Cn1nc(C(=O)O)c2ccccc2c1=O	0	10	8	0	/	/
O=[N+]([O-])c1ccc(-c2cn3cc(Cl)ccc3n2)cc1	0	-77	3	1	/	/
COc1ccc(CN2CCN(Cc3cc(OC)c(OC)cc3OC)CC2)c(OC)c1	0	5	73*	0	13	22
CCN1CCn2c3c(c4cc(Br)ccc42)CCCC31 (configuration not stated)	0	-12	5	1	/	/
COc1cc(OC)c(OC)cc1CN1CCN(Cc2cccc(Cl)c2)CC1	1	-1	82*	-1	14	19
Cc1ccc(C2CC(=O)n3c(nc4ccccc43)N2)cc1 (configuration not stated)	0	-7	12	1	/	/
CC(C)=CCN1CCN(Cc2cn[nH]c2-c2ccc(F)cc2)CC1CCO (configuration not stated)	0	-2	-6	0	/	/
COc1ccc(C(N)c2nccn2C)cc1OC (configuration not stated)	0	-2	64*	-1	26	61*
COc1ccc(C)cc1NC(=O)c1cc(S(=O)(=O)N2CCN(c3cccc(C)c3)C(C)C2)ccc1F (configuration not stated)	0	4	-1	0	/	/
COc1cccc(CN2CCN(Cc3cc(OC)c(OC)c(OC)c3)CC2)c1OC	0	4	62*	-1	-12	-2
SMILES	FBW7 activator	TEAD-YAP inh	MITF primary	GPR151 ag	MITF confirm	AS interf ctr
CCN(CC)C(=O)C1CCCN(Cc2cccc(OC)c2)C1 (configuration not stated)	0	0	56*	1	-1	2
CCOc1ccc(-c2ccc(NC(=O)c3c(OC)cccc3OC)cc2)nn1	0	-5	99*	2	-6	-5
CCCCOc1ccc(C(=O)NCCc2cn3ccc(C)cc3n2)cc1	0	18	-1	0	/	/
O=C(CC(NCc1ccccc1)C(=O)O)Nc1cccc(C(F)(F)F)c1 (configuration not stated)	0	-4	89*	4	8	8
O=C(c1ccccc1)N1CCN(CC(O)COCc2ccccc2)CC1 (configuration not stated)	0	-5	56*	0	11	10
O=C(N/N=C/c1cc(O)ccc1Br)c1cccnc1	-1	66*	59*	1	88*	100*

Assay outcomes (PubChem)
